Experimental data reported in PubChem BioAssay AID1159580 (chemical genetic matrix, 2015).
About 2,000 (36%) of roughly 5,500 compounds were called active. Not shown: some 18% with an inconclusive outcome. Cut-off read from the data, not from the text of the source: active = normalized growth mostly below about 0.91 (no sharp cut-off); inconclusive = no clear call, values can overlap the other calls; inactive = mostly above about 0.92. The list shows a part of the results.

Experiment: chemical genetic growth profiling, strain panel (AID 1159580);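 note: tested at 20 µM; growth read once vehicle control cultures reached saturation at 30 °C; 1 = growth at the plate median or of vehicle wells; lower values mean less growth of the strain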
Conditions: S. cerevisiae deletion strains, growth OD

Measured: normalized growth

CCC(C)C(=O)O[C@@H]1C[C@@]2(C)[C@H](c3ccoc3)OC(=O)CC23OC2(C)O[C@]14[C@]1(C)[C@@H](CC(=O)OC)C5(C)CC1(O)[C@](O)(C5OC(=O)C1(C)OC1C)[C@@H](OC(C)=O)[C@]34O2 (some centres not stated)
inactive: locus YJL187C, strain SWE1, active compounds read low 1 | locus YJR066W, strain TOR1, active compounds read low 0.912 | locus YJR075W, strain HOC1, active compounds read low 1.02 | locus YKL009W, strain mrt4, active compounds read low 0.989 | locus YKL068W, active compounds read low 1 | locus YKL085W, strain MDH1 (second series), active compounds read low 1 | locus YKL085W, strain MDH1, active compounds read low 1 | locus YKL160W, strain elf1, active compounds read low 1.02 | locus YKR001C, strain vps1, active compounds read low 1.01 | locus YKR026C, strain gcn3, active compounds read low 1 | locus YKR091W, strain srl3, active compounds read low 0.996 | locus YLL001W, strain dnm1, active compounds read low 1.01 | locus YLL026W, active compounds read low 1 | locus YLL041C, strain sdh2, active compounds read low 0.987 | locus YLR027C, strain aat2, active compounds read low 1.01 | locus YLR039C, strain RIC1, active compounds read low 0.683 | locus YLR058C, strain SHM2, active compounds read low 1 | locus YLR102C, strain apc9, active compounds read low 1.03 | locus YLR113W, strain HOG1, active compounds read low 1 | locus YLR221C, strain rsa3, active compounds read low 0.978 | locus YLR258W, strain gsy2, active compounds read low 0.988 | locus YLR268W, strain sec22, active compounds read low 0.995 | locus YLR320W, strain mms22, active compounds read low 0.979 | locus YLR330W, strain CHS5, active compounds read low 1.02 | locus YLR342W, strain FKS1 (second series), active compounds read low 0.981 | locus YLR342W, strain FKS1, active compounds read low 0.977 | locus YLR357W, strain rsc2, active compounds read low 1.01 | locus YLR370C, strain arc18, active compounds read low 0.971 | locus YLR371W, strain rom2, active compounds read low 1.01 | locus YLR384C, strain iki3, active compounds read low 1.01 | locus YLR418C, strain cdc73, active compounds read low 1.01 | locus YML016C, strain PPZ1, active compounds read low 1 | locus YML032C, strain rad52, active compounds read low 1.01 | locus YML120C, strain ndi1, active compounds read low 0.992 | locus YML124C, strain tub3, active compounds read low 1.01 | locus YMR058W, strain fet3, active compounds read low 1.01 | locus YMR078C, strain ctf18, active compounds read low 1.02 | locus YMR125W, strain sto1, active compounds read low 0.991 | locus YMR129W, active compounds read low 0.999 | locus YMR205C, strain PFK2, active compounds read low 1.01 | locus YMR223W, strain ubp8, active compounds read low 1.02 | locus YMR231W, strain pep5, active compounds read low 0.945 | locus YMR307W, strain GAS1, active compounds read low 0.925 | locus YNL067W, strain RPL9B, active compounds read low 1.03 | locus YNL071W, strain lat1, active compounds read low 0.994 | locus YNL183C, strain NPR1, active compounds read low 0.928 | locus YNL209W, strain ssb2, active compounds read low 0.995 | locus YNL233W, strain BNI4, active compounds read low 1.03 | locus YNL248C, strain rpa49, active compounds read low 0.975 | locus YNL250W, strain rad50, active compounds read low 1.05 | locus YNL271C, strain bni1, active compounds read low 1.02 | locus YNL298W, strain CLA4, active compounds read low 1.02 | locus YNL307C, strain MCK1, active compounds read low 1.03 | locus YNL322C, strain KRE1 (second series), active compounds read low 0.984 | locus YNL322C, strain KRE1, active compounds read low 1.02 | locus YNR049C, strain mso1, active compounds read low 0.999 | locus YNR052C, strain pop2, active compounds read low 1.03 | locus YOL012C, strain htz1 0.597 | locus YOL147C, strain pex11, active compounds read low 1.02 | locus YOR001W, strain rrp6, active compounds read low 0.941 | locus YOR061W, strain CKA2, active compounds read low 1 | locus YOR069W, strain VPS5, active compounds read low 1.01 | locus YOR070C, strain gyp1, active compounds read low 0.994 | locus YOR080W, strain dia2, active compounds read low 0.985 | locus YOR083W, strain WHI5, active compounds read low 1.03 | locus YOR106W, strain vam3, active compounds read low 1.02 | locus YOR136W, strain idh2, active compounds read low 0.999 | locus YOR144C, strain elg1, active compounds read low 1.02 | locus YOR184W, strain ser1, active compounds read low 0.996 | locus YOR231W, strain MKK1, active compounds read low 0.978 | locus YOR265W, strain rbl2, active compounds read low 0.994 | locus YOR270C, strain vph1, active compounds read low 0.779 | locus YOR290C, strain snf2, active compounds read low 1 | locus YOR316C, strain cot1, active compounds read low 1.02 | locus YPL051W, strain arl3, active compounds read low 1.01 | locus YPL078C, strain atp4, active compounds read low 1.01 | locus YPL106C, strain sse1, active compounds read low 1.02 | locus YPL240C, strain hsp82, active compounds read low 0.989 | locus YPL241C, strain CIN2, active compounds read low 1.01 | locus YPL256C, strain CLN2, active compounds read low 0.965 | locus YPR119W, strain clb2, active compounds read low 1.01 | locus YPR141C, strain kar3, active compounds read low 1.03 | locus YPR163C, strain tif3, active compounds read low 1.02 | locus YPR167C, strain met16, active compounds read low 1.02 | strain wtn01, active compounds read low 1
active: locus YLR262C, strain YPT6 (second series), active compounds read low 0.711 | locus YLR262C, strain YPT6, active compounds read low 0.602
